UGM FP inh: inhibitors of M. tuberculosis UDP-galactopyranose mutase; P9WIQ1; AID 504406; actives 0.06% (n = 320,000); purified UGM, fluorescence polarization probe displacement; inhibition, % at 10 µM; in the data active means inhibition above about 10%, passing the limit was not always enough
FadD28 binding: inhibitors of Mycobacterium tuberculosis FadD28 bisubstrate binding; FadD28 bisubstrate probe binding, fluorescence polarization; inhibition, % at 12.5 µM; actives 0.22% (n = 360,000); AID 588549; in the data active means inhibition above about 8.5%, passing the limit was not always enough
Rv3671c protease: Rv3671c (M. tuberculosis) protease inhibition. inhibition, % at 5.96 µM. P9WHR9. actives 0.048% (n = 320,000); in the data active means inhibition above about 38%;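 further: extracellular domain of Rv3671c used as enzyme; 0% = enzyme with DMSO and 100% = no enzyme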
BioA inh: blocks M. tuberculosis BioA enzyme activity | purified M. tuberculosis BioA enzyme, plate reader | inhibition, % at 9.99 µM | actives 0.096% (n = 360,000) | AID 602481; in the data active means inhibition above about 40%
RecA intein inh: blocks M. tuberculosis RecA intein splicing; actives 0.75% (n = 290,000); P9WHJ3; cell-free RecA intein splicing, fluorescence; inhibition, % (no concentration beside the values); in the data active means inhibition above about 30%;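 further: 0% = vehicle wells and 100% = reference inhibitor control wells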
TcdB inh: inhibitors of Clostridioides difficile toxin B glycohydrolase | inhibition, % at 9.99 µM | AID 652162 | actives 0.24% (n = 350,000) | TcdB glycohydrolase enzymatic assay, plate reader | P18177; in the data active means inhibition above about 10%
Target sequence (P18177 whole entry, looked up): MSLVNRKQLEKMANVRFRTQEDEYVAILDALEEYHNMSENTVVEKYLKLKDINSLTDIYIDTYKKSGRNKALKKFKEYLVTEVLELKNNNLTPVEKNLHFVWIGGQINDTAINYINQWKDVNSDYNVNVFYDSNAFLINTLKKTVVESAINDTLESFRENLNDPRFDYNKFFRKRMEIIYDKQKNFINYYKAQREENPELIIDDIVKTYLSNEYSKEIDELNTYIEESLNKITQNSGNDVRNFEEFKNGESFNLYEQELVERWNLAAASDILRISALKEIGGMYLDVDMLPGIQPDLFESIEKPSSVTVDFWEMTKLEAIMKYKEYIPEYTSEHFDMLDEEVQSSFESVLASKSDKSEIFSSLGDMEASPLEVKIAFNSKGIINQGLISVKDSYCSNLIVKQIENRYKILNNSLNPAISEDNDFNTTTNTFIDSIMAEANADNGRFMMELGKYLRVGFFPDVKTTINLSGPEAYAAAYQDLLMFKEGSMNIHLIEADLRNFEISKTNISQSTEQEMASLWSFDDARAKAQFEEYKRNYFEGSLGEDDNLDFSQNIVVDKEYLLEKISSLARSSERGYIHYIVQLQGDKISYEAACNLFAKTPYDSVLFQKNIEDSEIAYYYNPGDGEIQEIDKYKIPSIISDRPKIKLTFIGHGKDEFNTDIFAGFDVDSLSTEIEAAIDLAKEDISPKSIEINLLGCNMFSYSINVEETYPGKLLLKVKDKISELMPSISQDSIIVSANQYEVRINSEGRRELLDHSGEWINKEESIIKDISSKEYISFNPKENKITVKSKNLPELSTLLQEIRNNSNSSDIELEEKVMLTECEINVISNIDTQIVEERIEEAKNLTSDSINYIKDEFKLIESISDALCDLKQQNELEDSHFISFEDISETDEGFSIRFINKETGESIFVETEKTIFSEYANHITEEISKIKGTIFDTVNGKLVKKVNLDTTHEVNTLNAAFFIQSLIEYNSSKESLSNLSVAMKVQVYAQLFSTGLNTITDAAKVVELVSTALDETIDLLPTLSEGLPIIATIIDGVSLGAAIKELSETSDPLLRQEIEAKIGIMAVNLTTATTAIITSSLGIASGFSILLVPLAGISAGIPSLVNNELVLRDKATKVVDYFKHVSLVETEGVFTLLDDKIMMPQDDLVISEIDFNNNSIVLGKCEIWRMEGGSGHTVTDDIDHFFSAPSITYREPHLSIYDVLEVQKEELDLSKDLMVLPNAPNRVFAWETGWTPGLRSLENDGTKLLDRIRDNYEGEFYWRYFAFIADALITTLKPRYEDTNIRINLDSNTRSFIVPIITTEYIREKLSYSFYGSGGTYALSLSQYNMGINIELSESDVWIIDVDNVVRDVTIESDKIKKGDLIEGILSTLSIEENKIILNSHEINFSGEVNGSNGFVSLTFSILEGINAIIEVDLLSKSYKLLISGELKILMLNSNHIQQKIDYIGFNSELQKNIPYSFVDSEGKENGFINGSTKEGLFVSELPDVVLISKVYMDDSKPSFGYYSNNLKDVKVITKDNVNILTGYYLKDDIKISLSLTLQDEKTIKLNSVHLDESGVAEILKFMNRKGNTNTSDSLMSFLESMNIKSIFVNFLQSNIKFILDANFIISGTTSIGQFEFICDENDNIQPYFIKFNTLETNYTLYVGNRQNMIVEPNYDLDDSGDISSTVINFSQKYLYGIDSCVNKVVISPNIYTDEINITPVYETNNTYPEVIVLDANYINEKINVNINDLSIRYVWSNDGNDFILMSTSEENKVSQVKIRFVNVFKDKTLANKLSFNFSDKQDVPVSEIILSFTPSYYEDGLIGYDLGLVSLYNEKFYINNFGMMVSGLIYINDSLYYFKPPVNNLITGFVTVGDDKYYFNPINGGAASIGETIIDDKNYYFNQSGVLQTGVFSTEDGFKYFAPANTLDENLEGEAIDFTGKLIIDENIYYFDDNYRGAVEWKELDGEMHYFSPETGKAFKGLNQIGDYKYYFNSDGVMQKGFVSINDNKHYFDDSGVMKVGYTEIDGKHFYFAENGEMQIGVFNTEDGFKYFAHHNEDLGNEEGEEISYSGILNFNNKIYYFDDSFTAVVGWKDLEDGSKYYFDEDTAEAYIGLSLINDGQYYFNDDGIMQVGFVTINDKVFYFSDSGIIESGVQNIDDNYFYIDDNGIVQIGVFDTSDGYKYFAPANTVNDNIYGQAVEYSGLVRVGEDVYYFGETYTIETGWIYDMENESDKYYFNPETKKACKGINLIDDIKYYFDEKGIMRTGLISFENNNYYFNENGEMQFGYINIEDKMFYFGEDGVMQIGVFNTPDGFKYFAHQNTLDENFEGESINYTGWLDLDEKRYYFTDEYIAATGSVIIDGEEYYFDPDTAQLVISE
* marks the source's active call; other numbers are inactive results; . = no result given. Most compounds without a hit are left out; they make up all but 0.97% or so of the library.

SMILES	UGM FP inh	FadD28 binding	Rv3671c protease	BioA inh	RecA intein inh	TcdB inh
COc1cc(/C=C/c2cc[n+](C)cc2)ccc1OCC(=O)Nc1ccc(Cl)c(Cl)c1	2	-39	-7	0	40*	1
CCCS(=O)(=O)c1nnnn1-c1cccc(OC)c1	0	-2	4	-1	91*	.
CC(C)(/C=N/O)N(O)C=C1C=CC(=O)C=C1	-1	-2	12	0	-7	5
O=C(N/N=C/c1cccc([N+](=O)[O-])c1)c1ccc(Br)cc1	2	-1	-11	.	2	11*
COc1ccc(CN(C)C[C@@H]2Oc3ccc(NC(=O)NC(C)C)cc3CC(=O)N([C@@H](C)CO)C[C@@H]2C)cc1	.	.	.	-2	.	-8
C[C@@H]1CN([C@H](C)CO)C(=O)c2cc(C#Cc3ccccc3)cnc2O[C@@H]1CN(C)C(=O)CCN1CCCCC1	.	.	.	0	.	1
C[C@@H]1CN([C@@H](C)CO)C(=O)Cc2cc(NS(C)(=O)=O)ccc2O[C@H]1CN(C)Cc1ccncc1	.	.	.	0	.	-1
O=c1oc2c(O)c(O)cc3c(=O)oc4c(O)c(O)cc1c4c23	0	14*	1	5	.	.
COc1cc(/C=N/N2C(=O)C3C4C=CC(CC4)C3C2=O)ccc1O (stereo unspecified)	0	0	6	.	2	18*
O=c1c2c([nH]n1-c1ccccc1)CCSC2	-1	1	4	-3	63*	-3
C[C@H]1CN([C@@H](C)CO)S(=O)(=O)c2ccc(/C=C/c3ccccc3)cc2O[C@H]1CN(C)C	.	.	.	2	.	1
O=C(/C=C/c1ccccc1)Nc1cccnc1Cl	0	0	2	5	2	16*
CCOC(=O)C1CCCN(C(=O)C2COc3ccccc3O2)C1 (stereo unspecified)	.	-2	.	1	.	3
Nc1ccc(OC(=O)Nc2ccc(O)cc2)cc1	-3	1	-28	1	-8	12*
COc1ccc(Nc2oc(COc3ccccc3F)nc2C#N)cc1	1	-5	-2	-2	41*	2
O=C(O)c1ccc2nc(-c3ccco3)c(-c3ccco3)nc2c1	.	13*	.	-1	-113	-3
Cc1ccc(S(=O)(=O)c2c(N)n(CCCO)c3nc4ccccc4nc23)cc1	2	-3	-64	.	-16	.
CC(=O)N/C(=C\c1ccccc1)C(=O)Nc1ccc(O)cc1	-1	-3	10	.	-1	13*
CN(N=Nc1cccc([N+](=O)[O-])c1)c1ccccc1	-1	-1	-5	1	7	0
CC(=O)c1ccc(NC(=O)/C(=C\c2ccccc2)NC(=O)/C=C/c2ccccc2)cc1	3	-2	-77	.	4	.
CCc1ccc(NC(=O)C2=CC(c3ccc(OC)cc3)=NS(=O)(=O)N2C)cc1	0	-2	-51	1	4	76*
C[C@@H]1CN([C@@H](C)CO)C(=O)c2cccc(N(C)C)c2O[C@H]1CN(C)C(=O)Nc1ccc2c(c1)OCO2	.	.	.	-1	.	1
COc1ccc2c(c1)c1nc3ccccc3nc1n2CC(=O)OC(C)C	19*	-3	3	0	-18	.
O=c1cc(-c2c(F)c(F)c(F)c(F)c2F)oc2ccccc12	-3	-2	2	1	29	1
Cc1cc(C(=O)OCC(=O)Nc2c(Cl)cccc2Cl)c(C)o1	10*	1	2	-2	.	1
SMILES	UGM FP inh	FadD28 binding	Rv3671c protease	BioA inh	RecA intein inh	TcdB inh
CCOC(=O)CN1C=C(c2ccc3ccccc3n2)C(C[N+](=O)[O-])c2ccccc21 (stereo unspecified)	17*	-4	5	-2	-115	.
O=C(CSc1ncnc2c1nnn2Cc1ccccc1F)N1CCN(c2ccccc2)CC1	.	-3	.	-1	43*	.
CCC(=O)c1ccc(OCC(=O)O)cc1	.	0	.	.	1	.
COC(=O)c1ccc(-n2c(C)cc(C(=O)CCl)c2C)cc1	1	-1	10	2	35*	1
COc1ccc(C#Cc2ccc3c(c2)[C@]2(C(=O)N3)[C@H](c3ccc(O)cc3)N3[C@H](c4ccccc4)[C@H](c4ccccc4)OC(=O)[C@H]3[C@@H]2C(=O)N2CCCCCCC2)cc1	.	.	.	-2	.	-1
CC(=O)Nc1cccc(OC(=O)COc2ccc(Br)cc2)c1	-2	-2	-5	.	35*	-1
COCCNC(=O)Cn1cc(/C=C2\C(=O)NC(=O)N(c3cccc(C)c3C)C2=O)c2ccccc21	2	0	-4	-5	0	0
CCCCNC(=O)CSc1nc2ccccc2c(=O)n1Cc1ccc2c(c1)OCO2	2	1	-4	.	2	.
O=C(Nc1ccncc1)c1ccc(-c2ccccc2)cc1	2	-2	0	.	-1	11*
O=C(O)c1ccc([N+](=O)[O-])c2c1C(=O)c1ccccc1C2=O	5	-1	-4	.	47*	1
COc1cccc(-c2ccc3c(c2)O[C@H](CN(C)C(=O)C2CC2)[C@H](C)CN([C@@H](C)CO)S3(=O)=O)c1	.	.	.	1	.	0
COc1nc(NC(C)C)nc(N(C#N)CN2C(=O)c3ccccc3S2(=O)=O)n1	0	-2	-1	1	61*	0
CCc1cccc2c(C(=O)COC(=O)c3c(C)noc3C)c[nH]c12	1	1	-3	1	2	1
C/C(=C\c1ccc(N)cc1)c1nc2ccccc2[nH]1	-2	-1	0	1	-1	4
C=CC[C@H](CC(=O)N(CCO)Cc1ccccc1)C(=O)NC[C@H](OC(=O)[C@@H](CC=C)CC(=O)OC(C)(C)C)c1ccccc1	-2	-4	3	-2	.	1
Cc1ccc(C(=O)NC(C#N)=C(Cl)Cl)cc1	.	.	.	.	33*	-1
CCn1c(C)nc2cc(C(=O)N/N=C/c3ccc(O)cc3)ccc21	0	0	4	.	-10	14*
O=C(O)c1ccc(-n2[nH]c3c(c2=O)CCCC3)cc1	3	0	7	.	2	0
C[C@H]1CN([C@@H](C)CO)S(=O)(=O)c2ccc(-c3ccc(F)cc3)cc2O[C@H]1CN(C)C(=O)C1CC1	.	.	.	5	.	.
Cc1ccc(S(=O)(=O)N2CC(CBr)=CCC2c2ccccc2)cc1 (stereo unspecified)	.	.	.	.	.	16*
COCCNc1cc(N)c([N+](=O)[O-])cc1[N+](=O)[O-]	-1	-1	-12	.	0	11*
Cc1cc(C)c(C)c(S(=O)(=O)N2CCCCC2C(=O)O)c1C (stereo unspecified)	-1	-5	10	-1	0	15*
CCCC#Cc1ccc2c(c1)O[C@@H](CN(C)C(=O)C1CCC1)[C@@H](C)CN([C@@H](C)CO)S2(=O)=O	.	.	.	2	.	2
